Reference: PubChem BioAssay (NCATS)
Values joined by “and” are separate entries in the source; they are usually repeats but may differ in a detail not shown here. Equal entries are not always repeated. Results filed as inconclusive are left out. Active and inactive are the calls of the source. Unless noted, the call rests on the fitted dose curve; in most records, active means well fitted curve in the direction sought with a large enough effect; inconclusive means small, poorly fitted or top-dose-only effect, or another doubt; inactive means no such curve, though single readings can be large; an effect the other way counts as inactive or inconclusive.

Legend:
[1] = Cell Viability - BJ (AID 421; calls by dose curve;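 further: potency means the concentration at half of the fitted maximal effect; cells exposed to compound for 40 hours at 37 °C before readout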); settings: BJ fibroblast viability, qHTS
Procedure, shortened: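 Normal human BJ foreskin fibroblasts, 1500/well in complete medium, treated 40 hr at 37 °C. Cellular ATP by CellTiter-Glo luminescence; normalized to DMSO and 100 uM tamoxifen, AC50 from Hill fit.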

[2] = Cell Viability - HUV-EC-C (AID 542); settings: HUV-EC-C endothelial cell viability, qHTS; series mostly up to 92.2 µM;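 further: cells exposed to compound for 40 hours; on the % scale 0 is the no-effect control and ±100 the full control effect; nearly all actives have a fitted effect of over 35% in size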
Procedure, shortened: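 Decrease in cellular ATP, quantified by luciferase luminescence, reflects toxicity in normal human vascular endothelial HUV-EC-C cells given compound for 40 hr in complete culture medium. Values are AC50s from concentration-response curves.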

[3] = Cellular Toxicity (caspase-3) HUV-EC-C (AID 656); settings: HUV-EC-C cells, caspase-3 activation (apoptosis), vehicle = 0, 100 µM tamoxifen = 100%; series mostly up to 92.2 µM
Procedure, shortened: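 Read-out: luminescence proportional to caspase 3/7 activity, measured 20 min after adding Caspase-Glo 3/7 reagent. Cells (HUV-EC-C) had received compound for 16 hr at 37°C. Increases relative to DMSO and 100 uM tamoxifen gave concentration-response AC50 values.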

[4] = Cellular Toxicity (caspase-3) MRC-5 (AID 659); settings: MRC-5 cells, luminescence, normalized: DMSO 0%, 10 µM staurosporine 100%; series mostly up to 91.7 µM
Procedure, shortened: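 Luminescence from caspase-cleaved aminoluciferin substrate (Caspase-Glo 3/7, 1 hr RT) reports caspase 3/7 activity in MRC-5 lung fibroblasts after 16 hr compound exposure. Normalized to DMSO basal and 10 uM staurosporine as 100%; AC50 from Hill fits.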

[5] = Cellular Toxicity (caspase-3) Mesangial (AID 660); settings: mesangial cells, normalized: DMSO 0%, 100 µM tamoxifen 100%; series mostly up to 91.7 µM;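 further: cells exposed to compound for 16 h before the caspase read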
Procedure, shortened: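 Concentration-response qHTS: compound-induced rise in caspase 3/7 luminescence in human mesangial cells after 16 h, normalized to DMSO and 100 uM tamoxifen controls.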

[6] = Cellular Toxicity (caspase-3) SK-N-SH (AID 661); settings: SK-N-SH caspase-3 activation, qHTS; series mostly up to 91.7 µM
Procedure, shortened: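 Caspase 3/7 activation is measured as a luminescence increase from aminoluciferin released by substrate cleavage in SK-N-SH cells after 16 hr compound treatment; values are AC50 from concentration-response curves.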

[7] = Cellular Toxicity (caspase-3) Hek293 (AID 664); settings: HEK293 caspase-3 activation, DMSO = 0%, 100 µM tamoxifen = 100%; at 92.2 µM (top of the series);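 further: cells exposed to compound for 16 h at 37 °C before readout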
Procedure, shortened: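 Activation of caspase-3/7 is measured as increased luminescence from cleaved peptide-aminoluciferin substrate in HEK293 cells treated 16 hours at 37 °C. AC50 values come from Hill-equation fits of concentration-response data.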

[8] = Cellular Toxicity (caspase-3) NIH 3T3 (AID 666); settings: NIH 3T3 caspase-3 activation, apoptosis/toxicity; series mostly up to 92.2 µM;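 further: caspase signal read after 16 h compound exposure; 0% = DMSO basal and 100% = 100 µM tamoxifen stimulation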
Procedure, shortened: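 Concentration-response qHTS in NIH 3T3 mouse fibroblasts scores caspase-3/7 activation as rising luminescence after 16 hr compound exposure. Signals are scaled between DMSO-only and 100 uM tamoxifen.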

[9] = MultiTox-Fluor Cytotoxicity Assay - LYMP1-001 - Dead Cells (AID 946); settings: LYMP1-001 lymphoblastoid cells, dead-cell protease fluorescence; series mostly up to 92.2 µM;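 further: 0% = DMSO and 100% = tetraoctylammonium bromide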
Procedure, shortened: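 LYMP1-001 lymphoblastoid cells (2500/well) treated 16 h at 37 C. Dead-cell protease cleavage of bis-AAF-R110 read at Ex/Em 485/520. Normalized to DMSO and 15 uM tetraoctylammonium bromide; AC50 from Hill fits.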

[10] = Cell Viability - LYMP1-002 - Assay at 16 hr (AID 948); settings: LYMP1-002 lymphoblastoid cell viability; series mostly up to 92.2 µM;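 further: 0% = DMSO alone and full effect = 92 µM tetraoctylammonium bromide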
Procedure, shortened: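 Acute cytotoxicity is scored as a concentration-dependent fall in intracellular ATP in a human lymphoblastoid line (LYMP1-002) after 16 hr compound exposure at 37 C, measured by luciferase luminescence.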

[11] = MultiTox-Fluor Cytotoxicity Assay - LYMP1-003 - Live Cells (AID 962); settings: LYMP1-003 lymphoblastoid cells, MultiTox-Fluor live-cell protease fluorescence; series mostly up to 92.2 µM;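 further: 0% = DMSO only and full loss = 92 µM tetraoctylammonium bromide; cytotoxic hits lower the live-cell protease signal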
Procedure, shortened: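 Cells plated at 2500 per well and incubated 5 hr; compounds added and incubated 16 hr at 37 C; MultiTox-Fluor reagent added for 60 min at room temperature; fluorescence of liberated AFC measured at 405/510 nm.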

[12] = Cell Viability - LYMP2-003 (AID 965); settings: LYMP2-003 lymphoblastoid cell viability; series mostly up to 92.2 µM;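 further: cells exposed to compounds for 24 h before reading; 0% = DMSO only and full effect = 92 µM tetraoctylammonium bromide; nearly all actives have a fitted effect of over 50% in size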
Procedure, shortened: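 Acute cytotoxicity is scored as a concentration-dependent drop in intracellular ATP, measured by luciferase luminescence in human lymphoblastoid cells treated for 24 hours at 37 C. AC50 values derive from Hill-equation modelling.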

[13] = Cell Viability - LYMP2-013 (AID 970); settings: LYMP2-013 lymphoblastoid cells viability; series mostly up to 92.2 µM;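 further: cells exposed to compound for 24 h at 37 °C; 0% = DMSO only and full inhibition = tetraoctylammonium bromide control; nearly all actives have a fitted effect of over 55% in size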
Procedure, shortened: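 Acute toxicity was measured in human lymphoblastoid cells (2500/well) exposed to compound titrations for 24 hr, with ATP luminescence (CellTiter-Glo) as read-out and AC50 fitted by Hill equation.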

[14] = Cell Viability - LYMP2-015 (AID 971); settings: LYMP2-015 lymphoblastoid cell viability; series mostly up to 92.2 µM;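 further: 0% = DMSO only and full effect = 92 µM tetraoctylammonium bromide; nearly all actives have a fitted effect of over 55% in size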
Procedure, shortened: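 Acute toxicity was scored as a concentration-dependent drop in intracellular ATP in lymphoblastoid cells after 24 hr compound exposure in complete medium. Detection used CellTiter-Glo luciferase luminescence.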

[15] = Cell Viability - LYMP2-017 (AID 972); settings: LYMP2-017 lymphoblastoid cell viability; series mostly up to 92.2 µM;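 further: cells exposed to compound for 24 hours at 37 °C; on the % scale 0 is the no-effect control and ±100 the full control effect; nearly all actives have a fitted effect of over 55% in size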
Procedure, shortened: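 Steps: plate 2500 lymphoblastoid cells per well; incubate 5 hr at 37 C; add compound across a concentration series and incubate 24 hr at 37 C; add CellTiter-Glo and read luminescence after 30 min at room temperature; fit Hill curves for AC50.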

[16] = Cell Viability - LYMP2-007 (AID 979); settings: LYMP2-007 lymphoblastoid cell viability; series mostly up to 92.2 µM;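 further: cells exposed to compound for 24 h before reading; 0% = DMSO only and the negative end = 92 µM tetraoctylammonium bromide; nearly all actives have a fitted effect of over 60% in size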
Procedure, shortened: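 Acute toxicity is scored as a concentration-dependent fall in intracellular ATP in human lymphoblastoid cells treated 24 hr at 37 C, measured by luciferase luminescence; Hill-equation modelling yields AC50.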

[17] = qHTS Assay for Identification of Small Molecule Inducers of Hypoxia Response (AID 2120; active means well fitted curve in the direction sought with a large enough effect in the signal ratio, with a control signal flat, not every such curve was filed as active; the % refers to the signal ratio; further: 0% is about no effect); settings: hypoxia response reporter cells, beta-lactamase ratio readout; series mostly up to 104 µM
Procedure, shortened: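 Induction of beta-lactamase reporter activity was measured in CellSensor HRE-bla ME-180 cells after 17 h compound treatment at 37 degrees C, using CCF4 substrate and the 460nm/530nm emission ratio to derive AC50 values.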

[18] = target: Peroxisome proliferator-activated receptor alpha (Homo sapiens) (UniProt Q07869); experiment: qHTS assay for small molecule agonists of the peroxisome proliferator-activated receptor alpha (PPARalpha) signaling pathway (AID 651778); settings: PathHunter PPARalpha complementation, chemiluminescence, 6 h; hits give high values; further: % of control where 0% means no effect
Sequence of Peroxisome proliferator-activated receptor alpha (Homo sapiens) (Q07869 whole entry, looked up): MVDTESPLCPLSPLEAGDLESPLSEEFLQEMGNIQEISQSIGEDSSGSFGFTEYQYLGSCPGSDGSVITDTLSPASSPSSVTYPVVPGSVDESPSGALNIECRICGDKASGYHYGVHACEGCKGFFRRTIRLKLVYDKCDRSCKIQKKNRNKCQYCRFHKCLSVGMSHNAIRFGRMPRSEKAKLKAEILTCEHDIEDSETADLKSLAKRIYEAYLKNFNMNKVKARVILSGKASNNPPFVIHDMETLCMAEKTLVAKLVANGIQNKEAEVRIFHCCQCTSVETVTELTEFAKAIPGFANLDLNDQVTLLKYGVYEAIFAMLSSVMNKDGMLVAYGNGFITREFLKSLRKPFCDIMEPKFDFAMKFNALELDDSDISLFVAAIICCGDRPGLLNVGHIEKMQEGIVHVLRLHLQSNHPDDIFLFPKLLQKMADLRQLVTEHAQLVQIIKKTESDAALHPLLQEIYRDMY
Procedure, shortened: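 Cells plated at 2,000/well and held overnight at 37 C, 5% CO2, then compound added by pin tool for 6 hr; after PathHunter detection reagent and 60 min at room temperature, chemiluminescence from enzyme complementation was read.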

[19] = qHTS assay for small molecule agonists of the antioxidant response element (ARE) signaling pathway measured by Nrf2-dependant transcriptional activity - cell viability counter screen (AID 720653; active means well fitted curve in the direction sought with a large enough effect in the repeat runs; an effect the other way counts as inactive or inconclusive; further: on the % scale 0 is the no-effect control and ±100 the full control effect); settings: ARE-bla HepG2 viability, CellTiter-Glo ATP luminescence, 16 h; hits give low values
Procedure, shortened: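 ARE-bla HepG2 cells (2,000/well) rested 5 hrs at 37C/5% CO2, then exposed to compounds in DMSO for 16 hrs. Viability was read in the same wells as intracellular ATP by luminescence, 30 min at room temperature after reagent addition.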

[20] = qHTS assay for cell viability of the p53RE-bla HCT-116 cell line (AID 743292); settings: p53RE-bla HCT-116 viability, ATP luminescence, 16 h; series mostly up to 95 µM; further: on the % scale 0 is the no-effect control and ±100 the full control effect; nearly all actives have a fitted effect of over 55% in size
Procedure, shortened: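 ATP-based luminescence, 16 h compound exposure at 37 C, p53RE-bla HCT-116 cells at 4,000/well.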

Clc1cccc(Cl)c1
inactive: Potency [1] > 92 µM | Potency [2] | outcome [3] | outcome [4] | outcome [5] | Potency [6] | caspase-3 activation [7] 1.04% | Potency [8] | outcome [9] | outcome [10] | outcome [11] | Potency [12] | Potency [13] | Potency [14] | Potency [15] | Potency [16] | Potency [17] | max response [18] -0.108% | max response [19] -2.71% | Potency [20]

COP(=S)(OC)SCn1nnc2ccccc2c1=O
inactive: Potency [1] > 92 µM | Potency [2] | outcome [3] | outcome [4] | outcome [5] | Potency [6] | caspase-3 activation [7] 0.18% | Potency [8] | outcome [9] | outcome [10] | outcome [11] | Potency [12] | Potency [13] | Potency [14] | Potency [15] | Potency [16] | Potency [17] | max response [18] -5.24% and -2.4% | max response [19] -8.53% and -8.77% | Potency [20]

CC(=O)NNc1ccccc1
inactive: Potency [1] > 92 µM | Potency [2] | outcome [3] | outcome [4] | outcome [5] | Potency [6] | caspase-3 activation [7] -1.37% | Potency [8] | outcome [9] | outcome [10] | outcome [11] | Potency [12] | Potency [13] | Potency [14] | Potency [15] | Potency [16] | Potency [17] | max response [18] -1.86% | max response [19] 1.56% | Potency [20]

CCOP(=O)(OCC)OCC
inactive: Potency [1] > 92 µM | Potency [2] | outcome [3] | outcome [4] | outcome [5] | Potency [6] | caspase-3 activation [7] 0.845% | Potency [8] | outcome [9] | outcome [10] | outcome [11] | Potency [12] | Potency [13] | Potency [14] | Potency [15] | Potency [16] | Potency [17] | max response [18] 0.636% and -0.566% | max response [19] -1.09% and -8.89% | Potency [20]

Cc1ccc(N)cc1Cl
inactive: Potency [1] > 92 µM | Potency [2] | outcome [3] | outcome [4] | outcome [5] | Potency [6] | caspase-3 activation [7] 0.465% | Potency [8] | outcome [9] | outcome [10] | outcome [11] | Potency [12] | Potency [13] | Potency [14] | Potency [15] | Potency [16] | Potency [17] | max response [18] 3.75% | max response [19] 7.4% | Potency [20]

CCCC[N+](=O)[O-]
inactive: Potency [1] > 92 µM | Potency [2] | outcome [3] | outcome [4] | outcome [5] | Potency [6] | caspase-3 activation [7] 23.2% | Potency [8] | outcome [9] | outcome [10] | outcome [11] | Potency [12] | Potency [13] | Potency [14] | Potency [15] | Potency [17] | max response [18] 1.08% | max response [19] -1.65% | Potency [20]

ClC(Br)Br
inactive: Potency [1] > 92 µM | Potency [2] | outcome [3] | outcome [4] | outcome [5] | Potency [6] | caspase-3 activation [7] -0.91% | Potency [8] | outcome [9] | outcome [10] | outcome [11] | Potency [12] | Potency [13] | Potency [14] | Potency [15] | Potency [16] | Potency [17] | max response [18] -8.35% | max response [19] 0.446% | Potency [20]

c1ccc(N=NNc2ccccc2)cc1
inactive: Potency [1] > 92 µM | Potency [2] | outcome [3] | outcome [4] | outcome [5] | Potency [6] | caspase-3 activation [7] -0.924% | Potency [8] | outcome [9] | outcome [10] | outcome [11] | Potency [12] | Potency [13] | Potency [14] | Potency [15] | Potency [16] | Potency [17] | max response [18] -1.28% and 2.45% | max response [19] -24.2% and -20.9% | Potency [20]

COC(=O)c1ccccc1N
inactive: Potency [1] > 92 µM | Potency [2] | outcome [3] | outcome [4] | outcome [5] | Potency [6] | caspase-3 activation [7] -1.69% | Potency [8] | outcome [9] | outcome [10] | outcome [11] | Potency [12] | Potency [13] | Potency [15] | Potency [16] | Potency [17] | max response [18] -6.67% | max response [19] -7.9% | Potency [20]

CC(C)Br
inactive: Potency [1] > 92 µM | Potency [2] | outcome [3] | outcome [4] | outcome [5] | Potency [6] | caspase-3 activation [7] -2.59% | Potency [8] | outcome [9] | outcome [10] | outcome [11] | Potency [12] | Potency [13] | Potency [14] | Potency [15] | Potency [16] | Potency [17] | max response [18] -8.27% | max response [19] -6.22% | Potency [20]

c1ccc(NNc2ccccc2)cc1
inactive: Potency [1] > 92 µM | Potency [2] | outcome [3] | outcome [4] | outcome [5] | Potency [6] | caspase-3 activation [7] -0.473% | Potency [8] | outcome [9] | outcome [10] | outcome [11] | Potency [12] | Potency [13] | Potency [14] | Potency [15] | Potency [16] | Potency [17] | max response [18] -1.84% and -2.39% | max response [19] 0.997% and 18.6% | Potency [20]

O=c1ccc(=O)[nH][nH]1
inactive: Potency [1] > 92 µM | Potency [2] | outcome [3] | outcome [4] | outcome [5] | Potency [6] | caspase-3 activation [7] -1% | Potency [8] | outcome [9] | outcome [10] | outcome [11] | Potency [12] | Potency [13] | Potency [14] | Potency [15] | Potency [16] | Potency [17] | max response [18] -0.0075% and -1.1% | max response [19] 27.2% and 14.4% | Potency [20]
